AmpC inh no detg: qHTS Inhibitors of AmpC Beta-Lactamase (assay without detergent); AmpC nitrocefin hydrolysis, absorbance 480 nm, 0.0001% Triton; Potency, µM (series often up to 57.1 µM), for inactives: at the highest dose activity change, negative = inhibition, actives largely listed as inhibitors; AID 485341, 2010; actives 0.52% (n = 330,000); P00811;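 also: plate controls were no compound for no effect and no enzyme for full effect; nearly all actives have a fitted effect of over 20% in size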
Target sequence (P00811 whole entry, looked up): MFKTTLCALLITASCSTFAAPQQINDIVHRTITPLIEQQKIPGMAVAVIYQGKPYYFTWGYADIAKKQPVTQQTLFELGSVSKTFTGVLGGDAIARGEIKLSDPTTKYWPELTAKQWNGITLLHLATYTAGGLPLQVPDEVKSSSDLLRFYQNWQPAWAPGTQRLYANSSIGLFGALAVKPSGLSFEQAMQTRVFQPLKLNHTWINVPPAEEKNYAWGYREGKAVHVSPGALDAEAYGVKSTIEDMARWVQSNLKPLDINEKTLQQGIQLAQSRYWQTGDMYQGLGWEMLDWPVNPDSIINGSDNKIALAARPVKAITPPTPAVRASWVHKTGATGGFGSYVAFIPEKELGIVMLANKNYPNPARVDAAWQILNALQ
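20 mM phosphate pH 7.0 + 0.01% (detergent screen) or 0.0001% Triton X-100; 5.3 nM AmpC reagent; cpd preinc 15 min RT; nitrocefin (800 uM stock) to start; A480 q20 s × 4 min; Activity was normalised to no-enzyme and no-compound control wells.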
VACV Venus inh: qHTS for Stage-Specific Inhibitors of Vaccinia Orthopoxvirus: Venus Reporter Primary qHTS; Vaccinia virus Venus reporter expression, fluorescence; Potency, µM (top dose mostly 36.5 µM), inactives show at the highest dose activity change, negative = inhibition, usual class: inhibitors; actives 0.46% (n = 330,000); AID 720580, 2013; calls by dose curve; tested in A549 cells; also: % is scaled to controls: 0 for no effect and ±100 for the full control effect; nearly all actives have a fitted effect of over 30% in size
AMA1-RON2 inh: qHTS for Inhibitors of AMA1-RON; Towards Development of Antimalarial Drug Lead: Primary Screen; Plasmodium falciparum AMA1 (3D7) - RON2 peptide interaction; AlphaScreen AMA1-biotinylated RON2 peptide binding; actives 0.2% (n = 360,000); Potency, µM (highest dose often 58.2 µM), for the others: top-dose activity change, negative = inhibition, hits mostly inhibitors;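 also: 0% = vehicle wells and -100% = peptide control; nearly all actives have a fitted effect of over 45% in size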
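AMA1 (3D7) with his tag at 25 nM final met compounds first, then biotinylated RON2 peptide at 25 nM; detection used donor plus acceptor beads, 10 µg/mL apiece, read by AlphaScreen after 30 min at room temperature.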
Vaccinia mCherry: qHTS for Stage-Specific Inhibitors of Vaccinia Orthopoxvirus: mCherry Reporter Primary qHTS; Vaccinia virus mCherry reporter infection, fluorescence; actives 0.63% (n = 310,000); Potency, µM (doses to about 36.5 µM), without a hit: top-dose activity change, negative = inhibition, actives largely listed as inhibitors; calls by dose curve; tested in A549 cells; also: % is scaled to controls: 0 for no effect and ±100 for the full control effect; nearly all actives have a fitted effect of over 35% in size
SARS PLpro yeast: qHTS of Yeast-based Assay for SARS-CoV PLP | S. cerevisiae expressing SARS-CoV PLpro, growth rescue | Potency, µM (titrated, usually from 32.9 µM), without a hit: top-dose activity, positive = growth rescue, hits mostly activators | actives 0.19% (n = 330,000); calls by dose curve; also: 0% is about no effect; nearly all actives have a fitted effect of over 55% in size
AmpC detergent: qHTS Inhibitors of AmpC Beta-Lactamase (assay with detergent) | P00811 | AmpC hydrolysis of nitrocefin, absorbance 480 nm, 0.01% Triton | Potency, µM (series often up to 114 µM), inactives show at the top dose activity change, negative = inhibition, usual class: inhibitors | actives 0.041% (n = 370,000) | AID 485294, 2010;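 also: 0% = no-compound wells and -100% = no-enzyme wells; nearly all actives have a fitted effect of over 25% in size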
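20 mM phosphate pH 7.0 + 0.01% (detergent screen) or 0.0001% Triton X-100; 5.3 nM AmpC reagent; cpd preinc 15 min RT; nitrocefin (800 uM stock) to start; A480 q20 s × 4 min; Activity was normalised to no-enzyme and no-compound control wells.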
Numbers without * were called inactive; i = inactive; u = inconclusive; x = no result given; [ ] = another dose, or the depositor's remark. Sampled rows, rich in hits. Any-hit rate of the full collection: about 1.4%. Unless noted, calls follow the shape of the dose curve; as a rule, active = well fitted curve in the direction sought with a large enough effect; inconclusive = small, poorly fitted or top-dose-only effect, or another doubt; inactive = no such curve, though single readings can be large; an effect the other way counts as inactive or inconclusive. Potency is read from the fitted curve at half-maximal effect.

SMILES | AmpC inh no detg | VACV Venus inh | AMA1-RON2 inh | Vaccinia mCherry | SARS PLpro yeast | AmpC detergent
Clc1ccc(-c2nn3c(-c4ccccc4)nnc3s2)cc1 | -16% | x | 13% | x | 4% | 10%
O=C(CN1c2ccccc2Sc2ccccc21)NNC(=S)Nc1ccc(Cl)cc1Cl | 16µM* | -23% | 20% | -28% | 5% | -8%
O=C(CCCCCn1c(=S)[nH]c2ccc(Br)cc2c1=O)NCC1CCCO1 (stereo not drawn) | -41% | x | 17% | x | 8% | u
O=C1C(Nc2ccccc2)=CC(=O)c2ncccc21 | x | -23%[60.7 µM] | x | -7%[60.7 µM] | x | x
Cc1cc(C)cc(OCC(=O)Nc2ccc3c(c2)OCO3)c1 | -14% | -8% | 10µM* | i | -1% | 6%
O=C(N/N=C/c1c(O)ccc2ccccc12)c1[nH]ncc1Br | -31% | u | 44% | 2.5µM* | u | -2%
Cc1cccc(NC(=O)CSc2ccc(-c3ccccn3)nn2)c1 | x | -19% | x | u | x | -7%
COc1ccc(C(=O)Nc2nc3c(s2)CCCC3)cc1S(=O)(=O)N1CCCc2ccccc21 | u | 2% | -4% | 11µM* | 14% | -5%
CC1CC(C)CN(C(=O)c2ccc3c(c2NCCO)C(=O)c2ccccc2C3=O)C1 (stereo not drawn) | 129% | 15% | 22µM* | -24% | -10% | -8%
COCC(=O)Nc1cc(C(=O)N2CCCC(C(C)=O)C2)cc2nc(-c3ccccc3)n(C)c12 (stereo not drawn) | x | -12% | x | -11% | x | x
COc1cc(C(=O)/C=C/c2cccnc2)ccc1O | -13% | 8.9µM* | 22% | 3.5µM* | -2% | 1%
Cc1ccccc1C(=O)Nc1cccc(NC(=O)c2ccc(C(C)(C)C)cc2)c1 | x | u | x | -27% | x | 4%
Cc1ccc(Cl)c(NC(=O)COC(=O)c2ccccc2C(=O)c2ccc(Cl)c([N+](=O)[O-])c2)c1Cl | 20µM* | u | 0% | u | -3% | 1%
O=[N+]([O-])c1cc(C(F)(F)F)ccc1N1CCCC(O)C1 (stereo not drawn) | 1% | -4% | -8% | -18% | 0% | -12%
C#Cc1cccc(C(=O)NCc2nc(-c3ccccc3NC(C)=O)oc2C)c1 | x | -11% | x | -12% | x | x
O=S(=O)(NC(=S)c1ccccc1)c1ccccc1 | x | -4% | -11% | i | x | x
O=C1C=C(N2CCOCC2)c2ccccc2C1=O | -17% | 11µM* | -22% | u | 3% | u
CCc1cc(C(=O)N/N=C/c2ccc(O)cc2O)c2ccccc2n1 | -56% | -23% | 21% | 1.1µM* | x | -2%
CCn1c2ccccc2c2cc(NC(=O)COC(=O)c3ccc(NC(=O)CC#N)cc3)ccc21 | 32µM* | u | -21% | u | -1% | 0%
O=C(CN1CCCC1)Nc1ccc(NC(=O)Nc2ccccc2Cl)cc1 | 16µM* | -23% | -2% | x | 3% | u
CCc1ccc(N2C=C(C(=O)OC)C(c3cccc4ccccc34)C(C#N)=C2N)cc1 (stereo not drawn) | x | -8% | 33% | 6.3µM* | x | x
Cc1nc(CS(=O)(=O)c2ccccc2)cc(Sc2ccccc2Cl)n1 | u | u | -2% | x | -2% | 4%
Clc1ccc(/C=C/c2nc3ccccc3[nH]2)cc1 | -44% | x | 8% | x | -28% | u
CC1CCCCC1NS(=O)(=O)c1ccc(S(=O)(=O)N2CCN(CCC#N)CC2)cc1 (stereo not drawn) | 45µM* | -9% | 18% | -8% | -2% | u
COc1ccc(NC(=O)c2cc(Br)ccc2Cl)c([N+](=O)[O-])c1 | -33% | -11% | -3% | -4% | 0% | u
SMILES | AmpC inh no detg | VACV Venus inh | AMA1-RON2 inh | Vaccinia mCherry | SARS PLpro yeast | AmpC detergent
CCN(CC)S(=O)(=O)c1ccc(-c2nnc(SCC(=O)Nc3nc(C)cs3)o2)cc1 | -2% | 11µM* | 8% | 5µM* | 4% | -10%
COc1cccc(CNC(=O)c2c(OC)cc(=O)n3c2CCN(C(=O)c2ccc(C)s2)CC3)c1 | x | -5% | x | i | x | x
Cc1c(C(=O)Nc2ccc(-c3nnc4n3CCCCC4)cc2)oc2c1ccc1ccccc12 | 162% | u | -9% | 14µM* | 3% | 0%
Cc1sc2nc(C(C)C)nc(SCC(=O)NC3CC3)c2c1C | -13% | 8% | 5% | -2% | 0% | 14µM*
Cn1c(N=Nc2ccccc2)nc2ccccc21 | -5% | -5% | -24% | i | -60% | -12%
CCCCCCCCCc1ccc(OCCOCCO)cc1 | x | u | x | -21% | x | x
C/C=C/c1cc(CN2CCN(c3ccccc3)CC2)c(O)c(OC)c1 | -16% | x | -29% | x | -3% | -7%
O=C(NC1CCCCCC1)C1CCC(CNS(=O)(=O)c2cccc3cccnc23)CC1 (stereo not drawn) | x | -8% | x | -16% | x | x
CN(C)CCNc1ccc(CO)c2oc3ccc(O)cc3c(=O)c12 | x | 10µM* | -3% | u | x | x
COCC1CCCN(Cc2ccc3c(c2)CN(C(=O)c2ccc(-c4ccc(C)o4)cc2)CCO3)C1 (stereo not drawn) | x | -10% | x | -12% | x | x
COC(=O)c1nn(-c2ccc(OC)cc2)c(=O)cc1O | -20% | 4% | 8% | -4% | 1% | -10%
O=C(NC1CCCCC1)c1cc(Nc2cccc(C(F)(F)F)c2)nc2ccccc12 | x | 5% | x | -6% | x | -4%
COc1ccc(C#Cc2c[nH]c(=O)c3cncnc23)cc1OC | x | -27% | x | -12% | x | x
CCCCOc1ccc(C(=O)NCC(=O)NCc2ccccn2)cc1 | 1% | -21% | 62% | -26% | -6% | 0%
Cc1cc(SCC(=O)OC/C(O)=C(\C#N)c2nc3ccccc3[nH]2)c(C)cc1Br | 10µM* | -6% | 86% | 14% | 1% | -6%
CCn1c2ccccc2c2cc(NC(=O)COC(=O)c3ccccc3F)ccc21 | -28% | u | 20% | 10µM* | 8% | -7%
CC1=NNC(=O)/C1=C\c1cn(-c2ccccc2)nc1-c1ccc(F)cc1 | -22% | 10µM* | 42% | 10µM* | -5% | 2%
N#CCC(=O)Nc1ccc(C(=O)OC(C(=O)Nc2cc(C(F)(F)F)ccc2Cl)c2ccccc2)cc1 (stereo not drawn) | 7.1µM* | -19% | -7% | 0% | -12% | 0%
Cc1cc(C(=O)Nc2cccc(-c3nc(CNC(=O)c4sc(C)nc4C)c(C)o3)c2)c(C)o1 | x | -18% | x | i | x | x

From PubChem
